This is an account of results in PubChem BioAssay (EPA / NIEHS).

Records with an inconclusive call do not appear. Active and inactive are the calls of the source. Rule for the calls, unless noted: active = hit-call score of the fitted dose curve at least 0.9, where 1 is the maximum; inconclusive = response in the unintended direction; inactive = score below 0.9.

X-box-binding protein 1 (Homo sapiens), sequence (P17861 whole entry, looked up, the tested form may be a part): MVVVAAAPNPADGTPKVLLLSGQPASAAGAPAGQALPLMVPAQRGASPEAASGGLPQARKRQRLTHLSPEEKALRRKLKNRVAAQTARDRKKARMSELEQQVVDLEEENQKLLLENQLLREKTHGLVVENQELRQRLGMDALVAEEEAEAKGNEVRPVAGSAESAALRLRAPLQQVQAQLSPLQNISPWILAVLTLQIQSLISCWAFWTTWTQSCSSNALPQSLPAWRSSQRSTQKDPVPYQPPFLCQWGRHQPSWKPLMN
Steroid hormone receptor ERR1 (Homo sapiens), sequence (P11474 whole entry, looked up, the tested form may be a part): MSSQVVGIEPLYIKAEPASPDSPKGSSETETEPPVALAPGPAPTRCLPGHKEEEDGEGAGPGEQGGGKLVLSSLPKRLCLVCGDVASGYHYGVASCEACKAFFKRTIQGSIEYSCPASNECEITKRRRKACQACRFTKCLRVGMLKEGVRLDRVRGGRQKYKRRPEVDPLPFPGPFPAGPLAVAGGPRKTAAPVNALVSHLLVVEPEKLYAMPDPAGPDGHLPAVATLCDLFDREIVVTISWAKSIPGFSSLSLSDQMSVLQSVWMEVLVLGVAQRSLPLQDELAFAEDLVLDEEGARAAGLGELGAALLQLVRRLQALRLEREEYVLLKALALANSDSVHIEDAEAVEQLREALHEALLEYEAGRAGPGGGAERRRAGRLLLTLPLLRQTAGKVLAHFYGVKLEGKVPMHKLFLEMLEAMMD
Estrogen receptor (Homo sapiens), sequence (P03372 whole entry, looked up, the tested form may be a part): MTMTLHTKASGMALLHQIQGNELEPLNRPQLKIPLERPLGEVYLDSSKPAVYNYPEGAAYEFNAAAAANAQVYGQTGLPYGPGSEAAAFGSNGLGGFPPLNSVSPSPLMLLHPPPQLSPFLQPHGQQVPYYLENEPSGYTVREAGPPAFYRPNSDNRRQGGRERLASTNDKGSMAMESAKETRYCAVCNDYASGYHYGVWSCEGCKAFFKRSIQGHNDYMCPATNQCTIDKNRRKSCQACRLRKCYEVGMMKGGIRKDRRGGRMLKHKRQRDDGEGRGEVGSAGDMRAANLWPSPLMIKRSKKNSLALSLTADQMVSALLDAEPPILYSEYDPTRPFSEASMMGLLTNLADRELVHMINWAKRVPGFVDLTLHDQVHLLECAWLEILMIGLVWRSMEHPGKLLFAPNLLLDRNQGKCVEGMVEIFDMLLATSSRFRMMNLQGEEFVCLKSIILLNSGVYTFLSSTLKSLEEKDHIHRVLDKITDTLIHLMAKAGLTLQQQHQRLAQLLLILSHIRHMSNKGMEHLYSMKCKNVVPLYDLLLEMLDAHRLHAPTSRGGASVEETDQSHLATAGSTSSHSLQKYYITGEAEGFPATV

In the first experiment the target is Estrogen receptor (Homo sapiens) (UniProt P03372). The experiment in a line: ATG_ERa_TRANS: Attagene TRANS-FACTORIAL HepG2 Assay for human Estrogen Receptor alpha (ERa) (AID 2282970). To be noted: HepG2 Attagene TRANS ERa GAL4 reporter, mRNA. The method, boiled down:
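Multiplexed cell-based reporter format in HepG2: chimeric ERa-Gal4 protein drives GAL4-UAS reporter transcription. Fluorescent reporter mRNA quantified by capillary electrophoresis 24 hours after dosing; endpoint fitted as signal gain against DMSO.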
Take `N#Cc1cc(Br)c(O)c(Br)c1`: the compound was classed as inactive.

For `Cc1c(F)c(F)c(COC(=O)C2C(/C=C(\Cl)C(F)(F)F)C2(C)C)c(F)c1F` (centres undefined), the AC50 was 50 µM (active).

In the case of `O=C(O)COc1nc(Cl)c(Cl)cc1Cl`, the compound was called inactive.

Take `COc1cnc(OC)n2nc(NS(=O)(=O)c3c(OCC(F)F)cccc3C(F)(F)F)nc12`: the compound was classed as inactive.

On to `O=C(O)c1nc(Cl)ccc1Cl`, for which the outcome was inactive.

`CCOC(=O)C(Cl)Cc1cc(-n2nc(C)n(C(F)F)c2=O)c(F)cc1Cl` (centres undefined): the result was inactive.

On to `CNC(=O)ON=CC(C)(C)SC`, for which the compound was called inactive.

For `N#CC(CCc1ccc(Cl)cc1)(Cn1cncn1)c1ccccc1` (centres undefined), the compound was called inactive.

Take `CCOP(=S)(OCC)SCn1c(=O)oc2cc(Cl)ccc21`: the AC50 is 29.9 µM (active).

With `CS/C(C)=N/OC(=O)N(C)SN(C)C(=O)O/N=C(\C)SC`, the call was inactive.

With `Fc1ccc(Oc2ccnc3cc(Cl)cc(Cl)c23)cc1`, the compound was classed as inactive.

Take `CCON=C(CC)C1=C(O)CC(c2c(C)cc(C)cc2C)CC1=O` (centres undefined): the result was inactive.

For the compound `Cc1ccc(-c2c(Cl)nc(C#N)n2S(=O)(=O)N(C)C)cc1`, the call was inactive.

As to `CCOc1cc(Oc2ccc(C(F)(F)F)cc2Cl)ccc1[N+](=O)[O-]`, the compound was called inactive.

Turning to `CCNc1nc(Cl)nc(NC(C)C)n1`, the outcome was inactive.

Take `Cc1cc(Cl)ccc1OCC(=O)O`: the compound was called inactive.

On to `CN(C)C(=S)SSC(=S)N(C)C`, for which the result was inactive.

On to `C#CCOS(=O)OC1CCCCC1Oc1ccc(C(C)(C)C)cc1` (centres undefined), for which the compound was classed as inactive.

Take `CC(C)Oc1cc(-n2nc(C(C)(C)C)oc2=O)c(Cl)cc1Cl`: the result was inactive.

Take `CC1=C(C(=O)Nc2ccccc2)SCCO1`: the compound was called inactive.

On to `COP(N)(=O)SC` (centres undefined), for which the compound was classed as inactive.

Turning to `O=C(Nc1ccccc1)Nc1ccnc(Cl)c1`, the outcome was inactive.

For `CC1COC(Cn2cncn2)(c2ccc(Oc3ccc(Cl)cc3)cc2Cl)O1` (centres undefined), the compound was called inactive.

In the case of `C=CC1(C)OC(=O)N(c2cc(Cl)cc(Cl)c2)C1=O` (centres undefined), the outcome was inactive.

The next experiment has as its target Steroid hormone receptor ERR1 (Homo sapiens) (UniProt P11474). The experiment in a line: ATG_ERRa_TRANS: Attagene TRANS-FACTORIAL HepG2 Assay for human Estrogen-Related Receptor alpha (ERRa) (AID 2282971). The conditions noted are these: HepG2 Attagene TRANS reporter, ERRa transactivation. The method, boiled down: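 Signal gain relative to DMSO for an ERRa-Gal4 chimeric receptor, read as reporter mRNA by RT-PCR/capillary electrophoresis. Human HepG2 liver cells, transient multiplex reporter transfection, 24 h chemical exposure.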
`N#Cc1cc(Br)c(O)c(Br)c1`: the outcome was inactive.

Regarding `COc1cnc(OC)n2nc(NS(=O)(=O)c3c(OCC(F)F)cccc3C(F)(F)F)nc12`, the compound was classed as inactive.

In the case of `CNC(=O)ON=CC(C)(C)SC`, the result was inactive.

For the compound `CCNc1nc(Cl)nc(NCC)n1`, the outcome was inactive.

Take `N#CC(CCc1ccc(Cl)cc1)(Cn1cncn1)c1ccccc1` (centres undefined): the result was inactive.

On to `CCNc1nc(Cl)nc(NC(C)C)n1`, for which the call was inactive.

On to `COC(=O)C(C)Oc1ccc(Oc2ccc(Cl)cc2Cl)cc1` (centres undefined), for which the call was inactive.

As for `CC1=C(C(=O)Nc2ccccc2)SCCO1`, the compound was classed as inactive.

As to `O=C(Nc1ccccc1)Nc1ccnc(Cl)c1`, the call was inactive.

Turning to `CC1COC(Cn2cncn2)(c2ccc(Oc3ccc(Cl)cc3)cc2Cl)O1` (centres undefined), the compound was classed as inactive.

The next experiment deals with X-box-binding protein 1 (Homo sapiens) (UniProt P17861). The experiment in a line: ATG_Xbp1_CIS: Attagene CIS-FACTORIAL HepG2 Assay for human X-box Binding Protein 1 (XBP1) (AID 2282972; active = hit-call score of the fitted dose curve at least 0.9, where 1 is the maximum; inactive = score below 0.9). The conditions noted are these: HepG2 XBP1 cis-element reporter, Attagene multiplex; actives raise or lower the signal. The method, boiled down:
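Fluorescence-labelled cDNA fragments from reporter transcripts, separated by capillary electrophoresis, give the signal. Source: HepG2 cells transfected with promoter-driven reporter units, harvested 24 h post-dose. DMSO served as reference for bidirectional curve fitting.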
On to `N#Cc1cc(Br)c(O)c(Br)c1`, for which the half-maximal activity concentration (AC50) is 31.6 µM (active).

Consider `Cc1c(F)c(F)c(COC(=O)C2C(/C=C(\Cl)C(F)(F)F)C2(C)C)c(F)c1F` (centres undefined), for which the outcome was inactive.

Consider `O=C(O)COc1nc(Cl)c(Cl)cc1Cl`, for which the compound was classed as inactive.

Consider `COc1cnc(OC)n2nc(NS(=O)(=O)c3c(OCC(F)F)cccc3C(F)(F)F)nc12`, for which the outcome was inactive.

For `O=C(O)c1nc(Cl)ccc1Cl`, the call was inactive.

For `CCOC(=O)C(Cl)Cc1cc(-n2nc(C)n(C(F)F)c2=O)c(F)cc1Cl` (centres undefined), the compound was called inactive.

Consider `CNC(=O)ON=CC(C)(C)SC`, for which the outcome was inactive.

Consider `CCNc1nc(Cl)nc(NCC)n1`, for which the compound was classed as inactive.

For the compound `N#CC(CCc1ccc(Cl)cc1)(Cn1cncn1)c1ccccc1` (centres undefined), the result was inactive.

Regarding `CCOP(=S)(OCC)SCn1c(=O)oc2cc(Cl)ccc21`, the outcome was inactive.

In the case of `CS/C(C)=N/OC(=O)N(C)SN(C)C(=O)O/N=C(\C)SC`, the result was inactive.

As to `Fc1ccc(Oc2ccnc3cc(Cl)cc(Cl)c23)cc1`, the call was inactive.

For `CCON=C(CC)C1=C(O)CC(c2c(C)cc(C)cc2C)CC1=O` (centres undefined), the compound was called inactive.

As for `Cc1ccc(-c2c(Cl)nc(C#N)n2S(=O)(=O)N(C)C)cc1`, the half-maximal activity concentration (AC50) is 8.26 µM (active).

For the compound `CC(Oc1ccc(Cl)cc1Cl)C(=O)O` (centres undefined), the call was inactive.

In the case of `CCOc1cc(Oc2ccc(C(F)(F)F)cc2Cl)ccc1[N+](=O)[O-]`, the concentration at half-maximal activity (AC50) is 13.1 µM (active).

With `CCNc1nc(Cl)nc(NC(C)C)n1`, the compound was classed as inactive.

As to `COC(=O)C(C)Oc1ccc(Oc2ccc(Cl)cc2Cl)cc1` (centres undefined), the outcome was inactive.

Regarding `Cc1cc(Cl)ccc1OCC(=O)O`, the outcome was inactive.

Regarding `CN(C)C(=S)SSC(=S)N(C)C`, the compound was classed as inactive.

`C#CCOS(=O)OC1CCCCC1Oc1ccc(C(C)(C)C)cc1` (centres undefined): the compound was called inactive.

With `CC(C)Oc1cc(-n2nc(C(C)(C)C)oc2=O)c(Cl)cc1Cl`, the compound was called inactive.

As to `CC1=C(C(=O)Nc2ccccc2)SCCO1`, the compound was classed as inactive.

With `COP(N)(=O)SC` (centres undefined), the compound was called inactive.

With `O=C(Nc1ccccc1)Nc1ccnc(Cl)c1`, the compound was called inactive.

With `CC1COC(Cn2cncn2)(c2ccc(Oc3ccc(Cl)cc3)cc2Cl)O1` (centres undefined), the compound was classed as inactive.

Consider `C=CC1(C)OC(=O)N(c2cc(Cl)cc(Cl)c2)C1=O` (centres undefined), for which the compound was classed as inactive.

System in another experiment: not listed separately
The experiment in a line: ATG_M_19_TRANS: Attagene TRANS-FACTORIAL HepG2 Assay for M19 Transcription Factor (Internal Marker) (AID 2282974). To be noted: HepG2 Attagene TRANS-FACTORIAL M19 internal marker reporter. The method, boiled down: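 Measured here: internal-marker reporter transcript from HepG2 cells transfected with MRTUs, harvested at 24 h. cDNA PCR products were 6-FAM labelled by primer extension, cut with HpaI for 2 h at 37 C, and resolved by CE.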
In the case of `N#Cc1cc(Br)c(O)c(Br)c1`, the compound was called inactive.

As to `COc1cnc(OC)n2nc(NS(=O)(=O)c3c(OCC(F)F)cccc3C(F)(F)F)nc12`, the compound was classed as inactive.

As for `O=C(O)c1nc(Cl)ccc1Cl`, the outcome was inactive.

Take `CNC(=O)ON=CC(C)(C)SC`: the compound was called inactive.

Regarding `CCNc1nc(Cl)nc(NCC)n1`, the result was inactive.

As for `N#CC(CCc1ccc(Cl)cc1)(Cn1cncn1)c1ccccc1` (centres undefined), the outcome was inactive.

As to `CCOP(=S)(OCC)SCn1c(=O)oc2cc(Cl)ccc21`, the compound was classed as inactive.

Take `CS/C(C)=N/OC(=O)N(C)SN(C)C(=O)O/N=C(\C)SC`: the call was inactive.

Take `Fc1ccc(Oc2ccnc3cc(Cl)cc(Cl)c23)cc1`: the result was inactive.

Take `CC(Oc1ccc(Cl)cc1Cl)C(=O)O` (centres undefined): the compound was called inactive.

In the case of `CCNc1nc(Cl)nc(NC(C)C)n1`, the outcome was inactive.

Regarding `COC(=O)C(C)Oc1ccc(Oc2ccc(Cl)cc2Cl)cc1` (centres undefined), the compound was classed as inactive.

On to `Cc1cc(Cl)ccc1OCC(=O)O`, for which the result was inactive.

In the case of `CN(C)C(=S)SSC(=S)N(C)C`, the result was inactive.

Consider `CC(C)Oc1cc(-n2nc(C(C)(C)C)oc2=O)c(Cl)cc1Cl`, for which the result was inactive.

With `COP(N)(=O)SC` (centres undefined), the call was inactive.

In the case of `O=C(Nc1ccccc1)Nc1ccnc(Cl)c1`, the call was inactive.

`C=CC1(C)OC(=O)N(c2cc(Cl)cc(Cl)c2)C1=O` (centres undefined): the compound was classed as inactive.
